High-throughput results (PubChem BioAssay)
A selection: hits, their analogues and other compounds. The true share with any hit is near 10%.
ALOX12 inhib – 12-hLO (ALOX12) enzyme inhibition. P18054. purified 12-hLO, xylenol orange hydroperoxide absorbance. Potency, µM (highest dose often 57.1 µM), without a hit: at the top dose activity change, negative = inhibition, usual class: inhibitors. 150,000 tested, 0.12% active; also: potency is read from the fitted curve at half-maximal effect; nearly all actives have a fitted effect of over 55% in size
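150 nM 12hLO, 25 mM Hepes pH 7.0 + 0.01% Triton X-100; cpd preinc 15 min RT; 40 uM arachidonic acid, 30 min RT; Fe-XO 30 min; A573/A405 ratio as read-out.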
aGal spleen mod – inhibitors or activators of human alpha-galactosidase in spleen homogenate; P06280; human spleen homogenate, 4MU-alpha-Gal fluorescence, 40 min; Potency, µM (highest dose often 80 µM), for inactives: top-dose activity change, negative = inhibition, most hits filed as inhibitors; 240,000 tested, 0.008% active;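 also: potency is read from the fitted curve at half-maximal effect; 0% = enzyme with vehicle and -100% = no enzyme basal signal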
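Human spleen homogenate (1 ug) as enzyme source, 4-methylumbelliferyl-alpha-D-galactopyranoside 1 mM final, citrate/phosphate pH 5.0 with 0.01% Tween-20. Compounds 40 min at 37C, NaOH/glycine stop; fluorescence Ex 365/Em 440, Hill-fit AC50.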
ALDH1A1 inh – inhibitors of human aldehyde dehydrogenase 1A1; Potency, µM (titrated, usually from 75.3 µM), without a hit: at the highest dose activity, negative = inhibition, hits mostly inhibitors; 220,000 tested, 7.3% active; Purified ALDH1A1, NADH fluorescence, propionaldehyde substrate; P00352; AID 1030; active = well fitted inhibition curve with a large enough effect, not every such curve was filed as active; inconclusive = small, poorly fitted or top-dose-only effect, or another doubt; inactive = no such curve, though single readings can be large or run the other way;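 also: potency is read from the fitted curve at half-maximal effect; plate controls were no enzyme wells and a reference inhibitor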
PNC inhibitor – inhibitors of perinucleolar compartment assembly; PC3M PTB-GFP, PNC prevalence imaging, 16 h; stronger effect = lower value; activity change (PNC), negative = inhibition, % at 10 µM; 140,000 tested, 3.1% active;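 active = readout at or below -70, meaning at least 70% loss of cells showing the perinucleolar compartment, a nuclear body marking cancer cells; inconclusive = readout between -30 and a set limit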;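 also: plate controls were DMSO wells for no effect and camptothecin positive control wells for full effect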
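PC3M cells stably expressing PTB-GFP, 750–1000 cells/well, treated 16 h at 37 °C with compound (23 nl of library stock), in duplicate. After paraformaldehyde fixation and Hoechst stain, imaged at 20x; PNC prevalence scored by image analysis.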
GLA inh pH 4.5 – blocks human alpha-galactosidase A at pH 4.5; purified enzyme, 4-MU-alpha-Gal fluorescence, pH 4.5; activity change, negative = inhibition, % at 105 µM; 230,000 tested, under 10 active; AID 1467;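 also: 0% = full activity with enzyme and -100% = basal without enzyme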
Target sequence (P06280 whole entry, looked up): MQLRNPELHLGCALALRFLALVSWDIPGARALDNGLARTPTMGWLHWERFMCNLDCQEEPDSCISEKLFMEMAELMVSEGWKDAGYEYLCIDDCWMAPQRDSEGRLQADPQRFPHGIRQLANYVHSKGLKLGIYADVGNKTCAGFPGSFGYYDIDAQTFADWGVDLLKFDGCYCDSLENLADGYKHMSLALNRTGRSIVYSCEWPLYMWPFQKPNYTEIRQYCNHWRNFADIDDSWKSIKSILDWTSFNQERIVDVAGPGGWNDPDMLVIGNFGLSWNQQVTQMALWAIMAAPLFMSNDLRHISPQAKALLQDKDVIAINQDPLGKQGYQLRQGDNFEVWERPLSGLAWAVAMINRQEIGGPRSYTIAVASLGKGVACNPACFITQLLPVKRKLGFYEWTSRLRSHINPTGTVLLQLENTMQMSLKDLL
HPGD block – blocks human HPGD enzyme activity. P15428. purified HPGD, NADH fluorescence kinetic, PGE2 substrate. Potency, µM, for the others: top-dose activity change, negative = inhibition, usual class: inhibitors. 150,000 tested, 4.3% active. AID 894; active = well fitted inhibition curve with a large enough effect, not every such curve was filed as active; inconclusive = small, poorly fitted or top-dose-only effect, or another doubt; inactive = no such curve, though single readings can be large or run the other way; also: potency is read from the fitted curve at half-maximal effect
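20 nM HPGD preincubated 15 min at room temperature with compound in 50 mM Tris-HCl pH 8, 0.01% Tween 20. Started with 1 mM NAD+ and 30 uM prostaglandin E2; NADH fluorescence (360/450 nm) read 5 times over 30-s intervals, last minus first.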
Numbers without * were called inactive; ! = a repeat was not active; [ ] = another dose, or the depositor's remark. Unless noted, calls follow the shape of the dose curve; as a rule, active = well fitted curve in the direction sought with a large enough effect; inconclusive = small, poorly fitted or top-dose-only effect, or another doubt; inactive = no such curve, though single readings can be large; an effect the other way counts as inactive or inconclusive. Unless noted, % is scaled to controls: 0 for no effect and ±100 for the full control effect.

Results for O=C(c1ccco1)N1CCN(C(=O)C2CC2)CC1 ?
ALOX12 inhib: 2.8%; aGal spleen mod: -1.8%; ALDH1A1 inh: -11.0%; PNC inhibitor: -6.0; GLA inh pH 4.5: -5.0; HPGD block: -4.1%

Results for CN(C)c1ccc(C2N(c3ccc(F)cc3)C(=O)C3CCCN32)cc1 (centres undefined) ?
ALOX12 inhib: -4.7%; aGal spleen mod: 13.3%; ALDH1A1 inh: 0.631µM*; PNC inhibitor: -4.2; GLA inh pH 4.5: -11.4; HPGD block: -25.4%

How did CCOC(=O)c1c(C)[nH]c(C2=NNC(=NC3CC3)SC2)c1C do in these assays?
aGal spleen mod: -2.1%; ALDH1A1 inh: 17.8µM*; GLA inh pH 4.5: -8.9

What do the screens show for `Cc1ccc(S(=O)(=O)C2(C(=O)N3CCCCCC3)CC2)cc1`?
ALOX12 inhib: -0.3%; aGal spleen mod: 9.8%; ALDH1A1 inh: 7.08µM*; PNC inhibitor: -28.1; GLA inh pH 4.5: -3.5; HPGD block: 12.6µM*

Results for NC(=O)CSc1nc2scc(-c3ccco3)c2c(=O)n1-c1ccccc1 ?
ALOX12 inhib: -14.6%; aGal spleen mod: -9.9%; ALDH1A1 inh: 3.55µM*; PNC inhibitor: -27.5; GLA inh pH 4.5: -2.9; HPGD block: -14.6%

Results for COc1ccc2cc3cc(C(=O)NCCCN4CCOCC4)oc3nc2c1 ?
ALOX12 inhib: -1.5%; aGal spleen mod: inconclusive; ALDH1A1 inh: inconclusive; PNC inhibitor: 29.6; GLA inh pH 4.5: inconclusive; HPGD block: inconclusive

What do the screens show for `O=C(Nc1ccccc1)N1CC2(CCN(C(=O)c3cc(C(F)(F)F)cc(C(F)(F)F)c3)CC2)C1`?
ALOX12 inhib: 1.9%; aGal spleen mod: 7.0%; ALDH1A1 inh: -2.8%; HPGD block: -1.9%

What do the screens show for `S=C(Nc1ccccc1)N1CCN(Cc2ccccc2)CC1`?
aGal spleen mod: 0.9%; GLA inh pH 4.5: 5.8

How did CCOc1ccc(S(=O)(=O)NCc2ccccn2)cc1 do in these assays?
ALOX12 inhib: 4.4%; aGal spleen mod: 5.7%; ALDH1A1 inh: inconclusive; PNC inhibitor: -111.3*; GLA inh pH 4.5: 7.7; HPGD block: -15.4%

Results for CCCCCCC(=O)N(O)C1CC(=O)N(c2ccc(C)cc2)C1=O (centres undefined) ?
ALOX12 inhib: -29.5%; aGal spleen mod: 5.5%; ALDH1A1 inh: 0.447µM*; PNC inhibitor: -15.5; GLA inh pH 4.5: 5.4; HPGD block: 7.94µM*

Results for COc1ccc2cc(CN(Cc3cccnc3)Cc3nnnn3Cc3ccccc3)c(=O)[nH]c2c1 ?
ALOX12 inhib: -10.4%; aGal spleen mod: 7.4%; ALDH1A1 inh: 8.91µM*; PNC inhibitor: -18.5; GLA inh pH 4.5: 4.6; HPGD block: -3.3%

What do the screens show for `COc1ccc(O[C@H]2C=C[C@@H](c3ccccc3)O[C@@H]2CO/N=C(\C)CCN2CCCc3nc(C)c(C)cc32)cc1`?
aGal spleen mod: 6.6%[17.5 µM]; ALDH1A1 inh: 6.2%[13.5 µM]

What do the screens show for `COc1ccc(S(=O)(=O)N2CCCC(C(=O)NC3CCCCC3)C2)cc1` (centres undefined)?
ALOX12 inhib: 0.6%; aGal spleen mod: -12.6%; ALDH1A1 inh: 7.7%; PNC inhibitor: -102.2*; GLA inh pH 4.5: -4.3; HPGD block: -16.6%

What do the screens show for `O=C(O)c1cc(=O)c2ccc(Cl)cc2[nH]1`?
ALOX12 inhib: -7.0%; aGal spleen mod: 11.8%; ALDH1A1 inh: -2.3%; GLA inh pH 4.5: -9.9; HPGD block: 28.2µM*!

What do the screens show for `CCCCC#Cc1nc(N)c2ncn([C@@H]3O[C@@H](C(=O)NCC)[C@H](O)[C@@H]3O)c2n1`?
ALOX12 inhib: -4.6%

Results for COc1ccc(S(=O)(=O)Cc2ccc(C(=O)N3CCC(C(N)=O)CC3)o2)cc1 ?
ALOX12 inhib: 6.7%; aGal spleen mod: 7.0%; ALDH1A1 inh: 4.8%; PNC inhibitor: -85.1*; GLA inh pH 4.5: -12.6; HPGD block: -8.1%

How did CCN(CC)C(=O)Oc1ccnc2cc(Cl)ccc12 do in these assays?
aGal spleen mod: -2.5%; ALDH1A1 inh: -0.6%; GLA inh pH 4.5: 5.6

Results for CCN(CC(=O)NCc1ccccc1Cl)CC(=O)Nc1c(F)cccc1F ?
aGal spleen mod: 10.5%; GLA inh pH 4.5: -2.5

How did Cn1c(=O)c(C(=O)COC(=O)c2cc(-c3ccco3)nc3ccccc23)c(N)n(CC2CC2)c1=O do in these assays?
ALOX12 inhib: -4.3%; aGal spleen mod: 17.7%; ALDH1A1 inh: inconclusive; PNC inhibitor: 59.6; GLA inh pH 4.5: -5.7; HPGD block: inconclusive
